Laboratory results reported in PubChem BioAssay AID652115 (Broad Institute, 2013).
The campaign covered roughly 330,000 compounds. About 3,800 (1.2%) were called active. No stated cut-off is given here; in the data, active means inhibition above about 15%; inconclusive means no clear call, values can overlap the other calls; inactive means below that. What follows is part of a selection rich in actives, with near analogues and random picks from the rest.

Biological target: NAD-dependent protein deacylase sirtuin-5, mitochondrial (Homo sapiens) (UniProt Q9NXA8)
Sequence (Q9NXA8 whole entry, looked up): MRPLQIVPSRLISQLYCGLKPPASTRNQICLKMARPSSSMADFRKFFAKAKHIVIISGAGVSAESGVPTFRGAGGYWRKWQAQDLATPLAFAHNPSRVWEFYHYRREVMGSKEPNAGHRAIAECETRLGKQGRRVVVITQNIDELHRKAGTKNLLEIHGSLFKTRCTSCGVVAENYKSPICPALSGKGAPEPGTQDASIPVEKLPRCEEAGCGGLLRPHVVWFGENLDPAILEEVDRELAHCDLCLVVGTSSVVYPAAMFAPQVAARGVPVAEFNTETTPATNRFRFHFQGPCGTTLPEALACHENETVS
Experiment: SIRT5 desuccinylase inhibitors, primary screen, biochemical, fluorescence imaging, single point, set 5 (AID 652115)
Conditions: Purified SirT5, succinyl-peptide AMC, trypsin-coupled fluorescence; at 15 µM; active compounds read high

SMILES	inhibition
CN(C)CC(=O)N[C@@H]1C[C@@H]2O[C@H](CO)CC[C@@H]2O[C@@H]1CCc1ccc(C#Cc2ccccc2)cc1	-2.33% (inactive)
C[C@H]1CCCCO[C@@H](CN(C)Cc2ccccc2)[C@@H](C)CN([C@@H](C)CO)C(=O)c2cc(NC(=O)Cc3ccccc3)ccc2O1	2.55% (inactive)
CCN1/C(=C\c2ccc3ccccc3[n+]2CC)Sc2cc(C)ccc21	28.6% (active)
COCC(=O)N1C[C@H]2[C@@H](c3ccccc31)[C@@H](CO)N2C(=O)NC(C)C	0.583% (inactive)
C[C@H](O)C#Cc1ccc2c(c1)O[C@H](CN(C)Cc1ccccn1)[C@@H](C)CN([C@@H](C)CO)S2(=O)=O	2.94% (inactive)
COc1ccc(S(=O)(=O)Nc2ccc3c(c2)C(=O)N([C@H](C)CO)C[C@H](C)[C@@H](CN(C)Cc2ccc(-c4ccccc4)cc2)O3)cc1	16.6% (active)
Cn1cnc(CCNC(=O)C[C@@H]2CC[C@@H]3[C@H](COC[C@@H](O)CN3C(=O)Nc3ccccc3)O2)c1	15.8% (active)
CO[C@@H]1CN(C)C(=O)c2ccc(NC(=O)c3cccc(Oc4ccccc4)c3)cc2OC[C@H](C)NC[C@@H]1C	0.913% (inactive)
C[C@H](CO)N1C[C@H](C)[C@H](CN(C)Cc2ccc(C(=O)Nc3ccccc3N)cc2)Oc2c(NC(=O)Nc3ccccc3)cccc2C1=O	-0.83% (inactive)
O=C(C[C@@H]1CC[C@@H]2[C@H](COC[C@H](O)CN2Cc2cccc(F)c2)O1)NCc1ccncc1	-0.883% (inactive)
O=C([C@@H]1[C@@H](CO)[C@@H]2Cn3c(ccc(-c4ccccc4)c3=O)[C@H]1N2CCC(F)(F)F)N1CCCCC1	-29.7% (inactive)
C[C@H]1CN([C@@H](C)CO)C(=O)c2cccc(NS(=O)(=O)c3cccs3)c2O[C@H]1CN(C)Cc1ccc(C(=O)Nc2ccccc2N)cc1	5.63% (inactive)
COc1cc(OC)c(OC)cc1CN1CCN(C(=O)c2cccc3ccccc23)CC1	-1.16% (inactive)
OC[C@@H]1CN(Cc2cccs2)C[C@H](n2cnc3c(NC4CCCC4)ncnc32)O1	5.79% (inactive)
CCCN(C)C[C@H]1Oc2cc(-c3ccc(C)cc3)ccc2S(=O)(=O)N([C@H](C)CO)C[C@H]1C	1.13% (inactive)
CNC(=O)C[C@@H]1CC[C@@H]2[C@H](COc3ccc(NC(=O)Nc4ccccc4)cc3C(=O)N2C)O1	5.7% (inactive)
COCOCCn1cc(CN2CCS(=O)(=O)N(Cc3ccc(-c4ccc(OC)cc4)cc3)C(CC(C)C)C2=O)nn1 (configuration not stated)	18.3% (active)
COCCCNC(=O)[C@@]1(C)c2ccccc2C(=O)N(Cc2ccc(OC(F)(F)F)cc2)[C@H]1c1ccc(CO)cc1	0.166% (inactive)
